Assay results reported in PubChem BioAssay (NCATS).
Inconclusive results are not listed. Active and inactive are the calls of the source. Unless noted, calls come from the whole dose curve; as a rule, active = well fitted curve in the direction sought with a large enough effect; inconclusive = small, poorly fitted or top-dose-only effect, or another doubt; inactive = no such curve, though single readings can be large; an effect the other way counts as inactive or inconclusive.

What was measured:
[1] = HPAF-II Cancer Cell Toxicity qHTS against the NCATS CANVASS Library (AID 1347346); note: nearly all actives have a fitted effect of over 55% in size; note: potency is the fitted concentration of half-maximal effect
Procedure, shortened: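 Luminescence from CellTiter-Glo, added after 72 h compound exposure and a 15 min room-temperature incubation, served as the viability readout. HPAF-II cells (1000/well) received an 11-point concentration series.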

[2] = OV-SAHO Cancer Cell Toxicity qHTS against the NCATS CANVASS Library (AID 1347348); note: series mostly up to about 38 µM; nearly all actives have a fitted effect of over 55% in size
Procedure, shortened: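 Toxicity is measured over 72 h of compound exposure at 37 degrees C under 5% CO2. Each well holds 1000 cells, pre-incubated for 4 hours before dosing across an 11-point range. CellTiter-Glo luminescence gives viability.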

[3] = COV-362 Cancer Cell Toxicity qHTS against the NCATS CANVASS Library (AID 1347352); note: series mostly up to about 38 µM
Procedure, shortened: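 Luminescent ATP read-out (CellTiter-Glo, 15min at room temperature) measures survival after cells face an 11-point compound series for 72 hours at 37 degrees C/5% CO2.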

[4] = HEK293 24hr Apoptosis Induction qHTS against the NCATS CANVASS Library (AID 1347359)
Procedure, shortened: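 Caspase-3/7 activation measured as luminescence from the DEVD-based Caspase-Glo reagent, 15 min at room temperature, following 24-hour compound treatment of HEK293 cells.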

[5] = HEK293 12hr Apoptosis Induction qHTS against the NCATS CANVASS Library (AID 1347361)
Procedure, shortened: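 Apoptosis in HEK293 was scored as caspase-3/7 luminescence following 12 h treatment with a compound concentration series in qHTS format.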

[6] = tested on: NAD(P)H diaphorase (Clostridium kluyveri); experiment: Diaphorse counterscreen qHTS: Assay Interference Panel against the NCATS CANVASS Library (AID 1347362)
Procedure, shortened: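 Counterscreen for coupling-enzyme interference: resorufin fluorescence from resazurin/NADH turnover, read after 5 min at room temperature. Compounds were tested over an 11-point series after 15 min dark preincubation with diaphorase in PBS-Tween.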

[7] = target: Luciferin 4-monooxygenase (Photinus pyralis) (UniProt P08659); experiment: Firefly luciferase counterscreen qHTS: Assay Interference Panel against the NCATS CANVASS Library (AID 1347363); note: series mostly up to about 57 µM
Procedure, shortened: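 Luminescence inhibition readout: compounds (11-point qHTS) sat 15 min at room temperature with substrate mix (0.013 mM luciferin and ATP), then firefly luciferase was added and signal read 5 min later.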

[8] = KB-3-1 Cancer Cell Toxicity qHTS against the NCATS CANVASS Library (AID 1347366); note: series mostly up to about 46 µM; nearly all actives have a fitted effect of over 75% in size
Procedure, shortened: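 Seed KB-3-1 cells at 500/well in DMEM with 10% FBS, add compounds, incubate 72 hr at 37C and 5% CO2, then add CellTiter-Glo and read luminescence after 10 minutes.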

[9] = target: Nuclear receptor subfamily 1 group I member 3 (Homo sapiens) (UniProt Q14994); experiment: qHTS for Constitutive Androstane Receptor (CAR) Agonist screened against the NCATS CANVASS Library (AID 1347373);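 note: every well also contained 1.5 µM PK11195 alongside the test compound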
Procedure, shortened: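 HepG2-hCAR-CYP2B6 cells, 2500/well, attached 4hr; cpd + PK11195 1.5uM final; 24hr 37C 5% CO2. CellTiter-Fluor viability read, then ONE-Glo luminescence for CAR activation.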

[10] = target: Mitogen-activated protein kinase 10 (Mus musculus) (UniProt Q61831); experiment: JNK3 AlphaScreen Assay (AID 530; active = well fitted curve in either direction with a large enough effect, not every such curve was filed as active;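 note: kinase came from lysate of stimulated human HepG2 cells; signal reports phosphorylation of biotinylated GST-cJun 1-79 at Ser73 with 10 µM ATP; series mostly up to about 57 µM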)
Procedure, shortened: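 Compound titrations were preincubated 15 minutes at room temperature with substrate, antibody and pre-activated JNK3-containing HepG2 lysate. Reactions were started with 10 uM ATP and stopped with EDTA-containing bead buffer for AlphaScreen detection.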

[11] = target: Ubiquitin carboxyl-terminal hydrolase 1 (Homo sapiens) (UniProt O94782); experiment: Inhibitors of USP1/UAF1: Pilot qHTS (AID 504865);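 note: rhodamine fluorescence freed from ubiquitin-rhodamine substrate followed over time; top concentration of the series differs between compounds; nearly all actives have a fitted effect of over 35% in size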
Procedure, shortened: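 Kinetic fluorescence assay: 1nM USP1/UAF1, 15 min compound preincubation, then 150nM Ub-Rho; 480/540 nm.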

[12] = target: DNA dC->dU-editing enzyme APOBEC-3G (Homo sapiens) (UniProt Q9HC16); experiment: qHTS for inhibitors of Vif-A3G interactions: Validation (AID 588379)
Procedure, shortened: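 HeLa cells stably expressing Vif and A3G-eYFP, 700 cells/well, incubated overnight at 37 deg C, then exposed to compound overnight at 37 deg C. Inhibition of Vif-mediated degradation read as increased yellow fluorescence (Ex 488/Em 500-530) by laser-scanning cytometry.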

[13] = tested on: Zika virus NS2B-NS3 protease; experiment: Primary screen GU AMC qHTS for Zika virus inhibitors (AID 1347154); note: nearly all actives have a fitted effect of over 70% in size
Procedure, shortened: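 Fluorogenic AMC-substrate cleavage by noncovalent NS2B-NS3 protease complex (25 nM, pH 8.0 Tris buffer with Tween 20) followed for 15 minutes at room temperature (~20% conversion). Percent inhibition from ex340/em450 signal change, fitted by 4-parameter Hill equation.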

[14] = target: Glucocorticoid receptor (Homo sapiens) (UniProt P04150); experiment: GR-GFP Redistribution (AID 450;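 active = compounds whose dose series gives a full or clear partial fitted curve of increased nuclear translocation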; note: potency is the fitted concentration of half-maximal effect); conditions: U2OS GR-GFP nuclear translocation, laser cytometry, 2 h
[15] = target: Glucocorticoid receptor (Homo sapiens) (UniProt P04150); experiment: GR-EFC Redistribution (AID 451; calls by dose curve; note: potency is the fitted concentration of half-maximal effect); conditions: CHO-K1 GR-EFC translocation, beta-gal luminescence, 2 h
Procedure, shortened: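 Translocation of GR-ED fusion to nuclear EA restores b-gal, read by luminescence after 1 h room-temperature detection. Engineered CHO-K1 biosensor cells, 1,000/well, exposed 2 h at 37 C to titrations up to 46 uM final.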

[16] = qHTS for Inhibitors of Plasmodium falciparum (DD2) proliferation (AID 504314);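 note: parasite DNA measured by SYBR Green fluorescence after red cell lysis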
Procedure, shortened: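 Quantitative HTS growth inhibition: SYBR Green I binding to parasite DNA after 72 h drug exposure of infected erythrocytes (0.3% parasitemia, 2.5% hematocrit). Signals normalized per plate to inhibitor and vehicle wells.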

[17] = qHTS for Inhibitors of Plasmodium falciparum (7G8) proliferation (AID 504316); note: series mostly up to about 6.7 µM; nearly all actives have a fitted effect of over 65% in size
Procedure, shortened: (§1)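 Erythrocytes infected with P. falciparum line (0.3% parasitemia, 2.5% hematocrit final) incubated with compounds 72 h at 37 °C, 5% CO2; SYBR Green lysis buffer added, fluorescence read next day. Normalized to 0.29 uM artemisinin and DMSO.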

[18] = qHTS for Inhibitors of Plasmodium falciparum (HB3) proliferation (AID 504318); note: nearly all actives have a fitted effect of over 60% in size
Procedure, shortened: as §1

[19] = qHTS for Inhibitors of Plasmodium falciparum (CP250) proliferation (AID 504320)
Procedure, shortened: as §1

Measured: Potency

Sequence of Nuclear receptor subfamily 1 group I member 3 (Homo sapiens) (Q14994 whole entry, looked up): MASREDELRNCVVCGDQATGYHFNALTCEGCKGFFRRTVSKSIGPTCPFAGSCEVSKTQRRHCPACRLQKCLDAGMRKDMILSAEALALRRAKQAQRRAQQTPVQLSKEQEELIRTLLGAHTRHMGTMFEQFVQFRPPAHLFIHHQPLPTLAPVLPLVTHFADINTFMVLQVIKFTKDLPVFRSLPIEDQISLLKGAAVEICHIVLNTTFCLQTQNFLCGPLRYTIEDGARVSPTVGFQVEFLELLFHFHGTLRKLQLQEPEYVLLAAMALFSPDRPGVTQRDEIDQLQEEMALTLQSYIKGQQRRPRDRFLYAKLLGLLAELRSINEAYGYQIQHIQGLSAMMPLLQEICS
Sequence of Ubiquitin carboxyl-terminal hydrolase 1 (Homo sapiens) (O94782 whole entry, looked up): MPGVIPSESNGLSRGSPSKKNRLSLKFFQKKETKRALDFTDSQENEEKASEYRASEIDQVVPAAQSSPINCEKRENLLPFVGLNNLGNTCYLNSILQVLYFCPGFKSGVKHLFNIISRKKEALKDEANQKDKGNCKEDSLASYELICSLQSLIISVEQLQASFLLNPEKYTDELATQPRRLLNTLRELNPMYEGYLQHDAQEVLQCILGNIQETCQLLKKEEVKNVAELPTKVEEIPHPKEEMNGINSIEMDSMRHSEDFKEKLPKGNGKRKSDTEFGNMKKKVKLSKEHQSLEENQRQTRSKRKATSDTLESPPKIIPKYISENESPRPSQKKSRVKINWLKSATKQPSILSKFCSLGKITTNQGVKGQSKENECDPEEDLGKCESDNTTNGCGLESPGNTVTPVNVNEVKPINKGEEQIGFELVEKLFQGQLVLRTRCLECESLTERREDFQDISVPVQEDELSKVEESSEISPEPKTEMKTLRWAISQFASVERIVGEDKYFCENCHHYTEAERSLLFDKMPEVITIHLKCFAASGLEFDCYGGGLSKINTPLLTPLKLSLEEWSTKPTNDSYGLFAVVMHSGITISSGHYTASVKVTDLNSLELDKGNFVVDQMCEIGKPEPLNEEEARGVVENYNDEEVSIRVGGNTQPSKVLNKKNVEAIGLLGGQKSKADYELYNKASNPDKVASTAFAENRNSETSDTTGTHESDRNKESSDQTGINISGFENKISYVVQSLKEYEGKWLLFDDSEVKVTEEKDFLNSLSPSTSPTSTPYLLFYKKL
Sequence of DNA dC->dU-editing enzyme APOBEC-3G (Homo sapiens) (Q9HC16 whole entry, looked up): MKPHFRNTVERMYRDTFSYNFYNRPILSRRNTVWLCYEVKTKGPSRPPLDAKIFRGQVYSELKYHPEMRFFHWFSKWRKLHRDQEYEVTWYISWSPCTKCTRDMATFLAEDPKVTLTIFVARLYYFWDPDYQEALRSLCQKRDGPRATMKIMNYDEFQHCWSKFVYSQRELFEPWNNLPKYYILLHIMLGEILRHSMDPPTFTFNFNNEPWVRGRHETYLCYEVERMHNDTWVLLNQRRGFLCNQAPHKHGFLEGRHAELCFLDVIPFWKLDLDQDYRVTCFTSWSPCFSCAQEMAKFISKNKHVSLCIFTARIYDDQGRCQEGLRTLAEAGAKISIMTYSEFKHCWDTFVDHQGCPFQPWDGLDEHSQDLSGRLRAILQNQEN
Sequence of Luciferin 4-monooxygenase (Photinus pyralis) (P08659 whole entry, looked up): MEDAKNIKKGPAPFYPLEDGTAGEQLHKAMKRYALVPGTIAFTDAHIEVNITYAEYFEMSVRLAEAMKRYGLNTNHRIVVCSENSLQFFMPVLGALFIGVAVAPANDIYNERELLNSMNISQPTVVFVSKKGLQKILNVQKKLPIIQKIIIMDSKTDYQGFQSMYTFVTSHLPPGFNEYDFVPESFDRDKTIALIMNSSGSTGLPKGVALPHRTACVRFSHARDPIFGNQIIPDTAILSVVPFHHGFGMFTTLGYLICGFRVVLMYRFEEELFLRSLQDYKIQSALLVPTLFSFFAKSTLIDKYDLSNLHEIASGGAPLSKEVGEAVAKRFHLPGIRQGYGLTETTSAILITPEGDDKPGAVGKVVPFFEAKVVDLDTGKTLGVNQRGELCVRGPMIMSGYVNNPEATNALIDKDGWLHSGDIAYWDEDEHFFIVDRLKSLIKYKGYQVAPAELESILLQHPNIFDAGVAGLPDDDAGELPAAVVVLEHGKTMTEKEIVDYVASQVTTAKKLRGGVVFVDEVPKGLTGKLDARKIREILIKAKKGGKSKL
Sequence of Glucocorticoid receptor (Homo sapiens) (P04150 whole entry, looked up, the tested form may be a part): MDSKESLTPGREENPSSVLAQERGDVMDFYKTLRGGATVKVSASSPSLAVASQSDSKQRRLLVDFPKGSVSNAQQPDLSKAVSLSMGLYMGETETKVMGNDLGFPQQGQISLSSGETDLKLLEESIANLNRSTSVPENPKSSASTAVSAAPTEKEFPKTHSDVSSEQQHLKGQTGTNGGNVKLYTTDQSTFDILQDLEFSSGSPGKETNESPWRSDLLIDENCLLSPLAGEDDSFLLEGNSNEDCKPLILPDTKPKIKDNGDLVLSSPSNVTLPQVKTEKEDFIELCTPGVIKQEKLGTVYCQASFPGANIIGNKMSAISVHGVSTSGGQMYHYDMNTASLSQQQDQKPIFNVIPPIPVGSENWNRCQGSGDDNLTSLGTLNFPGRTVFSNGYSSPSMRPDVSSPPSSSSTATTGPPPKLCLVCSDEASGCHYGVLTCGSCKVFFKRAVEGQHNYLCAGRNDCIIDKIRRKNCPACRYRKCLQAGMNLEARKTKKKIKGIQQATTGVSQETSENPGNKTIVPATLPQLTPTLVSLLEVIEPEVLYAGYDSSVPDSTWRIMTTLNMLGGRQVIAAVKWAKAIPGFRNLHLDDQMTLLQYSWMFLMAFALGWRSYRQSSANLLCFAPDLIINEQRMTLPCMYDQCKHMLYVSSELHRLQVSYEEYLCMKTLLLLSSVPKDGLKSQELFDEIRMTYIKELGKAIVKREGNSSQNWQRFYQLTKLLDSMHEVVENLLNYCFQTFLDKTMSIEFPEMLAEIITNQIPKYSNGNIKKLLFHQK

CNCCc1ccccc1
inactive: [1] | [2] | [3] | [4] | [5] | [6] | [7] | [8] | [9]

C[C@@H]1O[C@H](O[C@@H]2C[C@@H](O)[C@]3(CO)[C@H]4[C@H](O)C[C@]5(C)[C@@H](C6=CC(=O)OC6)CC[C@@]5(O)[C@@H]4CC[C@]3(O)C2)[C@@H](O)[C@H](O)[C@H]1O
inactive: [10] | [11] | [12] | [13]

NC(=NCc1ccc(Cl)cc1)SCCCc1cnc[nH]1
inactive: [14] > 46 µM | [15] > 46 µM | [10] | [12] | [13]

CN(C)c1ccc(/C=C2\CCCN=C2c2cccnc2)cc1
inactive: [13]

CS(=O)(=O)Nc1ccc(Cc2noc(-c3ccc4[nH]cc(CCN)c4c3)n2)cc1
inactive: [14] > 46 µM | [15] > 46 µM | [11] | [12] | [13]

CCN1C[C@]2(C)CC[C@@H](O)[C@]34C1[C@H](C[C@H]23)C12CCC(CC14)[C@](O)(CO)[C@H]2O (stereo not given in full)
inactive: [1] | [2] | [3] | [4] | [5] | [6] | [7] | [8] | [9]

CCN1C[C@]2(COC(=O)c3ccccc3N3C(=O)C[C@H](C)C3=O)CC[C@H](OC)[C@@]34[C@@H]5C[C@H]6[C@H](OC)[C@H]5[C@](O)(C[C@@H]6OC)[C@@](O)([C@@H](OC)[C@@H]23)[C@@H]14
inactive: [14] > 46 µM | [15] > 46 µM | [11] | [12] | [13]

O=C(CCCN1CCC2(CC1)C(=O)N(Cc1cccc(F)c1)CN2c1ccccc1)c1ccc(F)cc1
inactive: [14] > 46 µM | [15] > 46 µM | [12] | [13]

C[C@@H](N)Cn1ccc2cc(F)c(Cl)cc21
inactive: [14] > 46 µM | [15] > 46 µM | [10] | [11] | [12] | [13]

COC(=O)C1=C2Nc3ccccc3[C@@]23CCN2CC(C(C)=O)C1C[C@H]23 (stereo not given in full)
active: [1] 9.43 µM
inactive: [2] | [3] | [4] | [5] | [6] | [7] | [8] | [9]

CC[N@@+]1([O-])C[C@]2(C)CC[C@@H](O)[C@@]34C5C[C@H]6CC[C@@]5(C(C[C@H]23)C41)[C@H](O)[C@@]6(O)CO (stereo not given in full)
inactive: [1] | [2] | [3] | [4] | [5] | [6] | [7] | [8] | [9]

Cc1c(C(=O)c2ccc3ccccc3c2)c2cccc3c2n1[C@H](CN1CCOCC1)CO3
inactive: [14] > 46 µM | [15] > 46 µM | [12] | [13]

Fc1ccc(C(OCCN2CCN(C/C=C\c3ccccc3)CC2)c2ccc(F)cc2)cc1
inactive: [14] > 46 µM | [15] > 46 µM | [10] | [11] | [12] | [13]

CCCCC1(C2CCCC2)Cc2cc(OCCCC(=O)O)c(Cl)c(Cl)c2C1=O (stereo not given)
inactive: [13]

CCOC(=O)[C@@]12[C@@H]3[C@@H](CCN3C(=O)N[C@H]1c1ccccc1)C2(C)C
inactive: [16] | [17] | [18] | [19]

COC(=O)C1=C2CCO[C@@H]2[C@H]2[C@@H](C)[C@H](OC)c3ccccc3[C@H]12
inactive: [16] | [17] | [18] | [19]
